Consider 13 compounds from PubChem BioAssay (NCATS).

The nature of test [1]: qHTS Assay for Lipid Storage Modulators (AID 1519; calls by dose curve). Particulars: Drosophila S3 cells, BODIPY lipid droplet/cell ratio, laser cytometry, cells loaded with oleic acid. In a few lines: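 Cells seeded at 5,000 per well were treated with compounds over a concentration series and loaded with oleic acid (400 uM, as added). Lipid droplet fluorescence (488 nm excitation, 500-530 nm channel) was read by laser-scanning cytometry and normalized to 20 uM Triacsin C.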

Test [2] is described as follows: Cell Viability - LYMP1-002 - Assay at 24 hr (AID 993). Also: % is scaled to controls: 0 for no effect and ±100 for the full control effect. The settings on record: LYMP1-002 lymphoblastoid cells viability; series mostly up to 92.2 µM. The essentials: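 Cells plated 2500/well, 5 hr 37 C; compounds added, 24 hr 37 C; CellTiter-Glo added, 30 min RT; luminescence read. Tetraoctylammonium bromide positive control. Hill-equation AC50.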
The nature of test [3]: Cell Viability - LYMP1-002 - Assay at 40 hr (AID 994).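 Also: 0% = DMSO only and full inhibition = 92 µM tetraoctylammonium bromide; nearly all actives have a fitted effect of over 60% in size.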 Particulars: LYMP1-002 lymphoblastoid cell viability; series mostly up to 92.2 µM. The essentials: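 Luminescent ATP signal served as the viability readout, with decreases taken as toxicity. Cells were treated with compounds across a concentration range for 40 hours at 37 C, and AC50 values came from standard Hill modeling.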

A short description of test [4]: qHTS Assay for Identification of Small Molecule Inducers of Hypoxia Response (AID 2120; active = well fitted curve in the direction sought with a large enough effect in the signal ratio, with a control signal flat, not every such curve was filed as active; the % refers to the signal ratio; also: 0% is about no effect). Particulars: hypoxia response reporter cells, beta-lactamase ratio readout; series mostly up to 104 µM. In a few lines: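 ME-180 HRE-bla cells plated in Opti-MEM/0.5% dialyzed FBS, rested 4-5 h, then dosed with compound titrations by pin tool. After 17 h at 37 degrees C, CCF4 dye loaded 2.5 h at RT; 460/530 nm ratio gave %Activity and AC50.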

Test [5] has as its target alpha-glucosidase (Oryza sativa, rice) (UniProt Q653V4). Kind of test: Counterscreen for Glucocerebrosidase Inhibitors: qHTS Assay for Rice alpha-Glucosidase at pH 5.0 (AID 997).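 Also: 0% = full activity with enzyme and -100% = basal without enzyme.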 The settings on record: rice alpha-glucosidase enzyme activity; series mostly up to 76.9 µM. The essentials:
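Rice alpha-glucosidase (4 nM final) with 400 uM 4-methylumbelliferyl-alpha-D-glucopyranoside in citrate buffer pH 5.0, 20 min at room temperature, stopped at pH 10; fluorescence 365/440 nm, compounds 0.7 nM–77 uM, AC50 from Hill fits.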

Test [6] concerns the target DNA repair nuclease/redox regulator APEX1 (Homo sapiens) (UniProt P27695). Description: qHTS Validation Assay for Inhibitors of the Human Apurinic/apyrimidinic Endonuclease 1 (APE1) (AID 1705;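 also: TAMRA fluorescence gain over two minutes as APE1 cuts a quenched THF abasic duplex; % is scaled to controls: 0 for no effect and ±100 for the full control effect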). Particulars: purified APE1 endonuclease activity, fluorescence, titration; series mostly up to 57.1 µM. The essentials: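 Fluorogenic double-stranded THF abasic-site substrate (5'-TAMRA/3'-BHQ-2), 50 nM final. Enzyme preincubated with compound 15 min at room temperature, then substrate added. Kinetic fluorescence (ex 525/em 598 nm) read three times at 60 s intervals; activity taken as third-minus-first read difference.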

Test [7] deals with Endonuclease 4 (Escherichia coli (strain K12)) (UniProt P0A6C1). Description: Counterscreen for APE1 Inhibitors: qHTS Validation Assay for Inhibitors of Endonuclease IV (AID 1708). Also: % is scaled to controls: 0 for no effect and ±100 for the full control effect. Particulars: E. coli endonuclease IV, DNA cleavage fluorescence; series mostly up to 57.1 µM. In a few lines:
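E. coli EndoIV at 2 nM final, preincubated 15 min at room temperature with compound, then 50 nM TAMRA/BHQ-2 THF abasic-site duplex added. Buffer: 50 mM Tris-HCl pH 7.5, 50 mM NaCl, 2 mM MgCl2, 1 mM DTT, 0.01% Tween-20. Kinetic fluorescence increase, third minus first read.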

A short description of test [8]: qHTS for differential inhibitors of proliferation of Plasmodium falciparum line 7G8 (AID 1815).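 Also: parasite growth measured after three days of incubation.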 Also: potency is read from the fitted curve at half-maximal effect.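 As to activity change, negative = inhibition: plate controls were vehicle wells for no effect and reference inhibitor wells for full effect.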 Particulars: Plasmodium falciparum 7G8 proliferation inhibition; series mostly up to 28.7 µM.
Test [9] can be described thus: qHTS for differential inhibitors of proliferation of Plasmodium falciparum line GB4 (AID 1816).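 Also: parasite growth measured after 72 h incubation.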 Also: potency is read from the fitted curve at half-maximal effect.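 As to activity change, negative = inhibition: 0% = vehicle DMSO and -100% = reference inhibitor.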 The settings on record: Potency: Plasmodium falciparum GB4 proliferation inhibition; series mostly up to 28.7 µM.
A short description of test [10]: qHTS for differential inhibitors of proliferation of Plasmodium falciparum line 3D7 (AID 1876). Also: potency is read from the fitted curve at half-maximal effect. Particulars: P. falciparum 3D7 proliferation inhibition; series mostly up to 28.7 µM.
Test [11] in a line: qHTS for differential inhibitors of proliferation of Plasmodium falciparum line D10 (AID 1877).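 Also: parasites grown with compound for 72 h before DNA staining.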 Also: potency is read from the fitted curve at half-maximal effect.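 As to activity change, negative = inhibition: plate controls were vehicle wells for no effect and reference inhibitor wells for full effect.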 Particulars: series mostly up to 28.7 µM.
Test [12] is described as follows: qHTS for differential inhibitors of proliferation of Plasmodium falciparum line Dd2 (AID 1882). Also: nearly all actives have a fitted effect of over 65% in size. Also: potency is read from the fitted curve at half-maximal effect.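 As to activity change, negative = inhibition: plate controls were DMSO vehicle for no effect and 0.29 µM artemisinin for full effect.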 The settings on record: Potency: Plasmodium falciparum Dd2 proliferation inhibition; series mostly up to 28.7 µM. The essentials:
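Dd2-infected erythrocytes (0.3% parasitemia, 2.5% hematocrit final) incubated with compound 72 h at 37 C, 5% CO2; lysed with saponin/Triton buffer containing SYBR Green I, incubated overnight in the dark, then read by fluorescence (485/535 nm). Normalized to 0.29 uM artemisinin and DMSO.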

A short description of test [13]: qHTS for differential inhibitors of proliferation of Plasmodium falciparum line W2 (AID 1883).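 Also: potency is read from the fitted curve at half-maximal effect; parasites grown with compound for 72 h before lysis and staining.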 Particulars: Potency: Plasmodium falciparum W2 proliferation inhibition; series mostly up to 28.7 µM.
The nature of test [14]: qHTS for differential inhibitors of proliferation of Plasmodium falciparum line HB3 (AID 1886).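 Also: parasites grown with compound for 72 h before SYBR Green readout.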 Also: potency is read from the fitted curve at half-maximal effect.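 As to activity change, negative = inhibition: plate controls were vehicle for no effect and reference inhibitor for full effect.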 The settings on record: Potency: Plasmodium falciparum HB3 proliferation inhibition; series mostly up to 28.7 µM.
The target of test [15] is Ferritin light chain (Equus caballus) (UniProt P02791). Kind of test: qHTS Validation Assay for Identification of Novel General Anesthetics (AID 2323). Also: % is scaled to controls: 0 for no effect and ±100 for the full control effect. The settings on record: horse apoferritin, anesthetic-site fluorescent probe displacement; series mostly up to 76.9 µM. The essentials:
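Horse-spleen apoferritin (10 uM) in PBS with 50% saturated 1-aminoanthracene; compounds pin-transferred, 10 min at room temperature. Fluorescence read at 380/535 nm, normalized to free 1-AMA and 1-AMA/apoferritin values; four-parameter Hill fit.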

Test [16] in a line: Cytometric Cell-Based qHTS for Inhibitors of the mTORC1 Signaling Pathway in MEF (Tsc2-/-, p53-/-) Cells (AID 2660).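 Also: Tsc2 and p53 null MEFs carrying empty vector with compound for 24 h; percent of cells above a phospho-rpS6 to PI ratio cutoff in each well; plate controls were DMSO for no effect and rapamycin for full effect.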 Particulars: mTORC1 pathway cytometry; series mostly up to 38.3 µM. The essentials:
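Percent of cells positive for normalized phospho-S6 staining is reported, with the cutoff set from rapamycin (7.5 nM) versus DMSO wells. Tsc2-/-, p53-/- MEFs received compound for 24 hrs.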

Test [17] can be described thus: Validation of Assay for Modulators of Lamin A Splicing (AID 1459; active = well fitted curve in the direction sought with a large enough effect in the signal ratio; the % refers to the signal ratio;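 also: cells exposed to compound for two days before reading; 0% is about no effect; ratio rise marks activators and ratio drop marks inhibitors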). The settings on record: Lamin A splicing dual RFP/GFP fluorescence reporter; series mostly up to 9.22 µM. The essentials: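 S3 HeLa stably expressing lamin A-EGFP splicing minigene and DsRed2, 600 cells/well in Opti-MEM with 2% FBS, treated 48 h at 37C; laser-scanning cytometry gives GFP/RFP total intensity ratio; ancitabine positive control, 0.5% DMSO vehicle.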

Test [18] addresses ATP-dependent DNA helicase Q1 (Homo sapiens) (UniProt P46063). Kind of test: qHTS Validation Assay for Inhibitors of RecQ-Like Dna Helicase 1 (RECQ1) (AID 2353).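 Also: plate controls were DMSO vehicle for no effect and enzyme-free control for full effect.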 The settings on record: recombinant RECQ1 helicase DNA unwinding assay; series mostly up to 25.6 µM. In a few lines: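 50 nM RECQ1T1 preincubated 15 min with compound in Tris pH 8.0 buffer with MgCl2, DTT, Tween-20 and 2.5 ug/ml poly(dI-dC); started with 200 nM TAMRA/BHQ-2 forked duplex and 2 mM ATP. Unwinding read as fluorescence (525/598 nm), two reads 2 h apart.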

The nature of test [19]: qHTS Assay for Modulators of Human Peripheral Myelin Protein 22 (PMP22) Expression/Activity (AID 1967; active = well fitted curve in the direction sought with a large enough effect in the signal ratio; the % refers to the signal ratio;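 also: 0% = untreated cells and 100% end not stated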). Particulars: Cell-based PMP22 reporter, dual-color luciferase ratio, 0% = compound-free control cells, mouse Pmp22 promoter in mouse Schwann cells; series mostly up to 115 µM. The essentials:
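Mouse MSC80 Schwann cells carrying Pmp22 promoter–green click beetle luciferase plus EF-alpha–red luciferase control, dosed 24 h at 37 °C. Dual-filter luminescence, overlap-corrected; %Activity from green/red ratio normalised to untreated cells, concentration-response curves fitted.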

Test [20] deals with RecQ-like DNA helicase BLM (Homo sapiens) (UniProt P54132). Description: qHTS Validation Assay for Inhibitors of Bloom's syndrome helicase (BLM) (AID 2364).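 Also: plate controls were DMSO vehicle for no effect and enzyme-free control for full effect.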 Particulars: BLM helicase DNA unwinding, fluorescence, in vitro; series mostly up to 57.1 µM. The essentials: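 50 nM BLM preincubated 15 min at room temperature with compound in pH 8.0 Tris buffer containing 2.5 ug/ml poly(dI-dC); started with 200 nM TAMRA/BHQ-2 forked duplex and 2 mM ATP (final). Unwinding read as TAMRA fluorescence increase, two reads 2 h apart.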
RecQ-like DNA helicase BLM (Homo sapiens), sequence (P54132 whole entry, looked up): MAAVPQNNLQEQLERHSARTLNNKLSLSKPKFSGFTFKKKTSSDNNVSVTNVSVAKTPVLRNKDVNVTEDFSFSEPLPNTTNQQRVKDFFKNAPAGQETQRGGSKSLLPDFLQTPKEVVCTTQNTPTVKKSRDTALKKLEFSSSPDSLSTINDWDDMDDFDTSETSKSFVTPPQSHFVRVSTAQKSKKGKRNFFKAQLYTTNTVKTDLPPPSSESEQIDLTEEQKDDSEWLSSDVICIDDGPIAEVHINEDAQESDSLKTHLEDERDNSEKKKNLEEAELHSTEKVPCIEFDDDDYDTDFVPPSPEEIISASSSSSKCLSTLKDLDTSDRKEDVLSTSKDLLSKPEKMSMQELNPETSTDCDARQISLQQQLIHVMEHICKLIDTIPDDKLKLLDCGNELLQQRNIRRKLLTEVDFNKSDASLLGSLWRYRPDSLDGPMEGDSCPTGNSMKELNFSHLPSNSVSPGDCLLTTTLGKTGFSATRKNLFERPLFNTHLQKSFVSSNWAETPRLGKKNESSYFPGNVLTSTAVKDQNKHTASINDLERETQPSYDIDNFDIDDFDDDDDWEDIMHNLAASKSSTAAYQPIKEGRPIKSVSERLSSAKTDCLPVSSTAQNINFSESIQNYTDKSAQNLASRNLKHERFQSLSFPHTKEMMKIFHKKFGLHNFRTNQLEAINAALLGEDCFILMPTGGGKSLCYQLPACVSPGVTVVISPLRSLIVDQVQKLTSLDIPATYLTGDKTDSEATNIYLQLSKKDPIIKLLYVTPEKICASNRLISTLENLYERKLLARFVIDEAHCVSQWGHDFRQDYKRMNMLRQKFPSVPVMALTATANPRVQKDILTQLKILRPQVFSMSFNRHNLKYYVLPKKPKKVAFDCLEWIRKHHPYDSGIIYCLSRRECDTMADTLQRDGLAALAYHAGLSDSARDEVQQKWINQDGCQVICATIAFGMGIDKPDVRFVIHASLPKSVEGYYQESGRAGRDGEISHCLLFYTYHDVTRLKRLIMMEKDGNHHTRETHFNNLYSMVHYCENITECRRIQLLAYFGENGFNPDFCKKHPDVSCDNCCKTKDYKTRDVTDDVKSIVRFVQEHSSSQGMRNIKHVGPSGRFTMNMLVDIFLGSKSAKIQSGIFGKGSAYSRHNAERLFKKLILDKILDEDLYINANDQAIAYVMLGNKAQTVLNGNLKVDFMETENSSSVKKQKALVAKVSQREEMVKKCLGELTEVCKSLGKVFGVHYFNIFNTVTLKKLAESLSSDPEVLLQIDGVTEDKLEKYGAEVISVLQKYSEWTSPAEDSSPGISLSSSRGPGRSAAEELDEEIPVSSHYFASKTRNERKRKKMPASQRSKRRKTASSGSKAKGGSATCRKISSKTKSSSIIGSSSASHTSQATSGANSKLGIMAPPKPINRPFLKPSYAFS

Setting [21] is: measured here: cell count channel max response.
The mark [22] stands for this setting: measured here: lipid channel max response.

Results filed as inconclusive are left out. Activity calls are given as the source filed them. Unless noted, calls follow the shape of the dose curve; as a rule, active = well fitted curve in the direction sought with a large enough effect; inconclusive = small, poorly fitted or top-dose-only effect, or another doubt; inactive = no such curve, though single readings can be large; an effect the other way counts as inactive or inconclusive.

Ferritin light chain (Equus caballus), sequence (P02791 2-175 limits assumed): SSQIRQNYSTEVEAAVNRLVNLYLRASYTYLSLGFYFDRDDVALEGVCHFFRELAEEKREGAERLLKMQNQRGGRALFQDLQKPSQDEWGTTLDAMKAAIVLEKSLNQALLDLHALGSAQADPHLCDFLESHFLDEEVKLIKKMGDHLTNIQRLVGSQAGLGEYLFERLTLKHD
ATP-dependent DNA helicase Q1 (Homo sapiens), sequence (P46063 whole entry, looked up): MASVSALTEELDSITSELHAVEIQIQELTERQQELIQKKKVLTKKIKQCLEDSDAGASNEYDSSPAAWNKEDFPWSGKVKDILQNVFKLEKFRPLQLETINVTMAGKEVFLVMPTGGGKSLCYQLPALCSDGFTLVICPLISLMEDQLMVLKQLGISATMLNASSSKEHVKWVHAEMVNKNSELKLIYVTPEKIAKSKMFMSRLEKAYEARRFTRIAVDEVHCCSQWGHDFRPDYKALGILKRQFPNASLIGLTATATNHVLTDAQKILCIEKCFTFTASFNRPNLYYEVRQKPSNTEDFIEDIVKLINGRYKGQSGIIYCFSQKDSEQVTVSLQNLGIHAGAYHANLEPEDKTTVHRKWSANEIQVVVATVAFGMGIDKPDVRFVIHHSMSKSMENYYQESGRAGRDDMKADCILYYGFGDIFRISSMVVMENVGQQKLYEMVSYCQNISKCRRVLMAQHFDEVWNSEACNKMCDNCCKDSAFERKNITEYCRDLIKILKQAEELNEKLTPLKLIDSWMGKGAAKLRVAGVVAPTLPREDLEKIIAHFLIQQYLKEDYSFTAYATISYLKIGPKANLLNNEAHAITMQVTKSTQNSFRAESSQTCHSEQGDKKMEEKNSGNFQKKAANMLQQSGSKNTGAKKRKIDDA
DNA repair nuclease/redox regulator APEX1 (Homo sapiens), sequence (P27695 whole entry, looked up): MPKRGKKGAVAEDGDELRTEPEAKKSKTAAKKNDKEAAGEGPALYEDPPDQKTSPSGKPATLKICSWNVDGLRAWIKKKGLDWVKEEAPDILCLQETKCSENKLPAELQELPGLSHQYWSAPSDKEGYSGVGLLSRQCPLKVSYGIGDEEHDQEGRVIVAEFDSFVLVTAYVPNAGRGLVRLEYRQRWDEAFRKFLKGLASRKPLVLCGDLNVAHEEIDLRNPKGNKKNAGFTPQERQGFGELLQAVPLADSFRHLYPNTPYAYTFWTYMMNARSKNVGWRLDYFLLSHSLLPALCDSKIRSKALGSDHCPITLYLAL

For `O=C(CCCCC(=O)Nc1c(I)cc(I)c(C(=O)O)c1I)Nc1c(I)cc(I)c(C(=O)O)c1I`, in test [1] (at 25.7 µM (top of the series)), the activity change, negative = inhibition was -0.504% (inactive). In addition, the max response was -3.67% in test [1] (setting [21]) and -4.34% in test [1] (setting [22]).
`Cc1cc(C(C)(C)C)c(O)c(C(C)(C)C)c1`: the Potency entry in test [2] and in test [3] was “inactive” each time. The activity change, negative = inhibition in test [1] (at 57.5 µM (top of the series)) was 4.82% (inactive). Further, the max response was determined as 4.25% in [1] (setting [21]) and 10.5% in test [1] (setting [22]). Further, the result in test [4] was inactive.
Turning to `OCc1c[nH]c2ccccc12`, the Potency result in [2] and in test [3] was “inactive” in each case. In addition, the activity change, negative = inhibition in test [1] (at 57.5 µM (top of the series)) was 3.03% (inactive). Besides, the max response is 0.192% in test [1] (setting [21]) and 7.12% in [1] (setting [22]). The result in test [4] was inactive.
On to `O=[N+]([O-])c1ccc(-c2nc(-c3ccc(F)cc3)c(-c3ccncc3)[nH]2)cc1`, for which the outcome in [5], in [6], in test [7], in [15] and in test [16] was inactive. Also, the Potency in test [8] is 4.47 µM (active); in [9] it was 3.98 µM (active); in test [10] it was 3.55 µM (active); in test [11], 5.01 µM (active); in [12], 6.31 µM (active); in test [13] it was 3.98 µM (active). Also, in [14], the Potency is 4.47 µM (active).
On to `OC(CCCN1CCCCC1)(c1ccccc1)c1ccccc1`, for which the activity change, negative = inhibition in test [1] (at 25.7 µM (top of the series)) is -0.646% (inactive). Further, the values for the max response in test [1] (setting [21]) and in test [1] (setting [22]) were 10.3% and 9.61%, respectively.
With `CN(C)c1cc2c(Nc3ccc4c(cnn4Cc4ccccc4)c3)ncnc2cn1`, the call in test [5], in [17], in test [15], in test [18] and in test [16] was inactive. Also, the Potency in test [8] was 5.01 µM (active); in test [9] it was 3.16 µM (active); in test [10] it was 3.55 µM (active); in [11], 10 µM (active); in test [12], 11.2 µM (active); in [13], 3.55 µM (active). In addition, the Potency in [14] was 4.47 µM (active).
For the compound `Brc1ccc([C@H]2CN3CCSC3=N2)cc1`, the result in test [5], in test [17], in [6], in [7], in [19] and in test [18] was inactive. Also, the outcome in [16] was inactive. For the same compound, the activity change, negative = inhibition in test [1] (at 57.5 µM (top of the series)) is 0.192% (inactive). Further, the max response in test [1] (setting [21]) is -9.46%; in [1] (setting [22]), -7.25%. Besides, the Potency is 11.2 µM (active) in test [8], 12.6 µM (active) in test [9] and 7.94 µM (active) in test [13]. In addition, the Potency entry in [11] is “inactive”.
Take `Cc1ccc2c(Cl)cc(Cl)c(O)c2n1`: the activity change, negative = inhibition in test [1] (at 57.5 µM (top of the series)) was 4.67% (inactive). Further, the max response is -3.23% in [1] (setting [21]) and 2.66% in test [1] (setting [22]).
The like results for `O=C(O)/C=C(\CC(=O)O)C(=O)O` were, in that order, 3.99% (inactive), -7.3% and 1.94%.
On to `Cn1cnc2c(NCc3ccccc3)nc(NCCO)nc21`, for which the compound was called inactive in test [5], in [17], in test [6], in test [7], in [15] and in test [18]. Also, the compound was classed as inactive in test [20] and in test [16]. Moreover, the activity change, negative = inhibition in [1] (at 57.5 µM (top of the series)) is -0.56% (inactive). In addition, the results for the max response in test [1] (setting [21]) and in test [1] (setting [22]) were -34.4% and -34.7%, respectively. Further, the Potency entry in [8] and in [12] was “inactive” in each case.
On to `Cc1ccc(O)cc1`, for which the Potency result in test [2] and in test [3] was “inactive” each time. Moreover, in test [1] (at 57.5 µM (top of the series)), the activity change, negative = inhibition is 6.36% (inactive). In addition, the max response is 10.2% in [1] (setting [21]) and 20.7% in test [1] (setting [22]).
For `CC(C)N(CCC(=O)c1ccc2ccccc2c1)Cc1ccccc1`, the outcome in test [5], in [6], in test [7] and in test [18] was inactive. Moreover, the Potency result in test [10], in [11], in test [12] and in test [14] was “inactive” in each case.
As for `C[C@]12CCC(=O)C=C1CC[C@@H]1[C@@H]2[C@@H](O)C[C@@]2(C)[C@H]1CC[C@]2(O)C(=O)COC(=O)CCC(=O)O`, the call in test [6], in [7], in [15], in test [18] and in test [20] was inactive. The Potency result in [9], in test [10], in test [11], in test [12] and in [14] was “inactive” throughout.
